TDP1 cell CPT: DT40-hTDP1 cell growth loss with CPT. AID 686979. 12% of 420,000 active. Potency, µM (titrated, usually from 46.2 µM), without a hit: at the top dose activity change, negative = growth inhibition, actives largely listed as inhibitors. chicken DT40 Tdp1-/-;hTDP1 cells + 20 nM CPT, ATP luminescence, 48 h; note: potency is the fitted concentration of half-maximal effect; nearly all actives have a fitted effect of over 55% in size
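Chicken DT40 Tdp1-/- cells stably complemented with human TDP1 were seeded at 400 cells/well in medium containing 20 nM camptothecin, exposed to pin-transferred compounds, and grown at 37 °C for at least 48 hr. Viability was read as ATP luminescence.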
TDP1 cell noCPT: qHTS for Inhibitors of human tyrosyl-DNA phosphodiesterase 1 (TDP1): qHTS in cells in absence of CPT; DT40 Tdp1-/- hTDP1 cells, no CPT, ATP luminescence, 48 h; Potency, µM (top dose mostly 46.2 µM), inactives show at the top dose activity change, negative = growth inhibition, most hits filed as inhibitors; 15% of 420,000 active; AID 686978, 2013; note: potency is the fitted concentration of half-maximal effect; nearly all actives have a fitted effect of over 55% in size
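Growth kinetics read by CellTiter-Glo luminescence after ≥48 hr at 37 °C. Cells: DT40 Tdp1-/- stably carrying human TDP1, 400 per well, compound exposure in the absence of CPT (DMSO vehicle).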
IL1B secr inh: blocks inflammasome-driven IL-1 beta release | activity change, % at 57.5 µM | AID 743279 | THP-1 LPS/ATP IL-1B secretion, AlphaLISA, 16 h; hits give low values | 4.7% of 360,000 active; in the data active = activity change below about -50%; inconclusive = mostly about -30% to -49%
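THP-1 cells pretreated 1 hr with compounds (up to 57.5 uM final), then stimulated with LPS (250 ng/mL final) plus ATP (1.25 mM final); secreted IL-1B measured by AlphaLISA after 16 hr, decreased signal indicating inhibition.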
HT1080 IDH1KD tx: HT-1080 IDH1 knockdown cell toxicity (counter line); Potency, µM (doses to about 46.1 µM), for inactives: top-dose activity, negative = toxicity, actives largely listed as cytotoxic; HT-1080 IDH1 knockdown viability, ATP luminescence, 48 h; 2% of 360,000 active; AID 686971;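 note: potency is the fitted concentration of half-maximal effect; 0% = DMSO wells and -100% = cell-free medium wells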
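Viability of IDH1-knockdown HT-1080 fibrosarcoma cells was assessed by CellTiter-Glo after 48 h at 37 °C with titrated compound; concentration-effect curves were classified by fit quality and response size.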
HT1080-NT tox: kills 2HG-producing HT-1080-NT fibrosarcoma cells. AID 686970. Potency, µM (top dose mostly 46.1 µM), for the others: at the highest dose activity, negative = less viability, actives largely listed as cytotoxic. HT-1080-NT fibrosarcoma viability, CellTiter-Glo ATP luminescence, 48 h. 1.6% of 360,000 active;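 note: NT is the 2HG producing partner of a matched IDH1 knockdown line; potency is the fitted concentration of half-maximal effect; 0% = DMSO-treated cells and -100% = media-only wells without cells; nearly all actives have a fitted effect of over 55% in size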
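Compounds were tested in concentration-response format on HT-1080-NT cells for 48 hours at 37 degrees C. Cell viability came from CellTiter-Glo luminescence; curves were classified by r2, response magnitude and activity.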
Numbers without * were called inactive; u = inconclusive; x = no result shown; [ ] = remark or other dose. This is a sample that favours compounds with a hit; in the whole collection about 19% have one here. Unless noted, calls come from the whole dose curve; as a rule, active = well fitted curve in the direction sought with a large enough effect; inconclusive = small, poorly fitted or top-dose-only effect, or another doubt; inactive = no such curve, though single readings can be large; an effect the other way counts as inactive or inconclusive. Unless noted, % is set by controls: 0 for no effect and ±100 for the full control effect.

SMILES	TDP1 cell CPT	TDP1 cell noCPT	IL1B secr inh	HT1080 IDH1KD tx	HT1080-NT tox
Cc1cc(C)cc(N(CC(=O)Nc2ccc(-c3nc4ccc(C)cc4s3)cc2)S(C)(=O)=O)c1	23µM*	15µM*	-20	u	u
COc1ccc(-c2cc(CNc3nc4cc(-c5ccccc5C)sc4c(=O)n3C)on2)cc1	16µM*	21µM*	-24	-3%	-1%
Nn1c(SCC(=O)Nc2ccccc2F)nnc1-c1cccs1	25%	0%	-3	10%	10%
O=C(CCCn1c(=O)c2ccccc2n(CC(=O)Nc2ccc(F)cc2F)c1=O)NCc1ccccc1Cl	16µM*	u	x	x	x
NNC(=S)NC1CC2CC1C1C=CCC21 (stereo not given)	9.2µM*	u	12	4%	4%
COC(=O)CSc1[nH]c2ccc(F)cc2c1[N+](=O)[O-]	21µM*	u	0	-2%	0%
C[C@@H]1CCCCO[C@H](CN(C)S(=O)(=O)c2cccs2)[C@@H](C)CN([C@H](C)CO)C(=O)c2cc(NC(=O)Nc3ccc4c(c3)OCO4)ccc2O1	u	u	u	10%	-13%
O=C(c1ccc(F)cc1)N1CCN(c2cc(N3CCCCC3)c(F)cc2[N+](=O)[O-])CC1	u	u	-83*	u	0%[9.24 µM]
COc1ccc2[nH]c(C)c(C(=O)CNc3nccs3)c2c1	7.9µM*	10µM*	x	x	x
Cc1ccc(S(=O)(=O)N2CCCCC2)cc1NC(=O)COC(=O)C1(C)CC1(Cl)Cl (stereo not given)	0%	-20%	8	-1%	4%
CN1CCC2(CC1)Nc1nc(SCc3ccc(Cl)cc3)nn1C1=C2CN(C)CC1	u	23µM*	-62*	21µM*	26µM*
CC1=CC(c2ccc(Cl)cc2)n2nc(NC(=O)CCCC(=O)O)nc2N1 (stereo not given)	9%	5%	-3	6%	14%
O=C(NCC(c1cccnc1)N1CCc2ccccc2C1)C(=O)Nc1ccccc1F (stereo not given)	15µM*	21µM*	x	x	x
Cc1cc(C)c(NC(=O)CCN2CCN(Cc3ccccc3)CC2)c(C)c1	u	16µM*	-3	-18%	-17%
COc1ccc(N=C2NC(=O)/C(=C\c3ccco3)S2)cc1	-12%	u	3	-4%	-1%
NC(=O)NNC(=S)Nc1cccc2ccccc12	-5%	6%	13	-1%	7%
COc1ccc(N(CCCN2C(=O)c3cccc4cccc(c34)C2=O)C(=O)c2cccs2)cc1	u	u	31	-22%	-15%
O=C1NC(c2cccc3ccccc23)Nc2ccccc21 (stereo not given)	0.58µM*	0.92µM*	39	0.73µM*	1.3µM*
Cn1c(-c2ccc(Cl)cc2)cnc1NCc1cc2c(cc1[N+](=O)[O-])OCO2	u	u	-82*	-4%	-13%
Cc1ccc(C(=O)Nn2c(C)nc3ccccc3c2=O)cc1C	u	-17%	12	4%	10%
CN1CCN(c2ccccc2NC(=O)c2ccc(OCc3ccccc3)cc2)CC1	16µM*	u	-55*	23µM*	u
COc1ccc(NC(=O)C(C)n2nc(-c3cc(C)ccc3C)c3c(c2=O)CCCC3)cc1 (stereo not given)	21µM*	u	x	x	x
COc1ccc(CCNC(=O)c2cnn(-c3ccc(F)cc3)c2C2CCN(C(=O)OC(C)(C)C)CC2)c(OC)c1	u	13µM*	x	x	x
COc1ccc(-c2noc(CCC(=O)NCCCN3CCN(c4ccccc4F)CC3)n2)cc1	23µM*	16µM*	-23	-9%	-1%
Cc1cccn2cc(CCNC(=O)Cc3cccs3)nc12	6%	1%	-74*	13%	13%
SMILES	TDP1 cell CPT	TDP1 cell noCPT	IL1B secr inh	HT1080 IDH1KD tx	HT1080-NT tox
COC(=O)c1ccc(N2CCC(c3cc(-c4ccc(OC)cc4)n[nH]3)CC2)c([N+](=O)[O-])c1	21µM*	18µM*	-8	u	u
CC(C)(C)c1ccccc1NC(=S)NC1CCCC1	u	u	11	-1%	-1%
O=C(Cn1cnc([N+](=O)[O-])n1)N/N=C/c1cc(Cl)ccc1O	4.6µM*	7.3µM*	169	u	u
CC1CN(CCCCSc2ccc(Cl)cc2)CC(C)O1 (stereo not given)	21µM*	u	-27	-4%	-8%
CN1CCC2(CC1)CCN(C(=O)c1cc(C(F)(F)F)cc(C(F)(F)F)c1)CC2	1%	1%	x	x	x
COc1ccccc1-c1nc(C(N)=O)c2[nH]c(=O)n(-c3cccc(C)c3)c2n1	u	u	-14	-10%	-8%
CC1=C(C(=O)N2CCCCCC2)CC(CC(=O)NCCN2CCOCC2)C(=O)N1Cc1ccc(F)cc1 (stereo not given)	-10%	-4%	12	27%	18%
CCOc1ccc(C(=O)NNC(=O)CCNC(=O)c2ccco2)cc1OC	9%	-2%	4	5%	1%
CN(Cc1nc(-c2ccc(Cl)cc2)no1)C(=O)c1ccco1	-26%	u	-9	-14%	-18%
COc1ccccc1-c1csc(C(NC(C)=O)c2ccccc2)n1 (stereo not given)	-15%	-17%	2	15%	17%
Cc1nn(-c2ccccc2)c(C)c1C(=O)OCC(=O)NC12CC3CC(CC(C3)C1)C2	u	23µM*	-30	-28%	2%[9.24 µM]
C=CCn1c(-c2ccc(S(=O)(=O)N3CCOCC3)cc2)csc1=Nc1ccccc1	6.5µM*	6.5µM*	u	-17%	-13%
Cc1coc2c1c(C)cc1oc(=O)c(CC(=O)NCCCN3CCCC3=O)c(C)c12	u	u	-21	-1%	6%
O=c1c(-c2cc(F)cc(F)c2)nc2cnc(Oc3ccccc3)nc2n1C1CC1	-16%	u	x	x	x
O=C(COc1cc(F)ccc1[N+](=O)[O-])NCC1CCCO1 (stereo not given)	-15%	20%	10	-2%	-1%
CC(C)(C)C1=Nn2c(nnc2-c2ccccn2)SC1	-21%	-22%	18	-3%	-9%
COc1ccccc1CC(=O)N1CCN(C(=O)c2ccco2)CC1	-14%	9%	7	9%	19%
COCCC1CCCCN1C(=O)c1cc(COc2ccc(-n3cncn3)cc2)on1 (stereo not given)	5.2µM*	2.1µM*	-15	u	-3%
Cc1ccc(NC(=O)C2(C)CCCN(C(C)C)C2)cc1C (stereo not given)	-25%	u	0	8%	u
O=S(=O)(CCNCc1ccccc1)NC1CCCCC1	u	-3%	8	-1%	5%
